Among the data in ChEMBL document CHEMBL1201862, “PubChem BioAssay data set” (2004) are Potency values, retold here.

The whole screen tested about 400,000 compounds, of which about 2,100 (0.53%) were called active. Roughly 14% stayed inconclusive and do not appear here. No rule for the calls is given here. This excerpt belongs to a sample that is enriched for actives.

Ataxin-2 (Homo sapiens), sequence (Q99700 whole entry): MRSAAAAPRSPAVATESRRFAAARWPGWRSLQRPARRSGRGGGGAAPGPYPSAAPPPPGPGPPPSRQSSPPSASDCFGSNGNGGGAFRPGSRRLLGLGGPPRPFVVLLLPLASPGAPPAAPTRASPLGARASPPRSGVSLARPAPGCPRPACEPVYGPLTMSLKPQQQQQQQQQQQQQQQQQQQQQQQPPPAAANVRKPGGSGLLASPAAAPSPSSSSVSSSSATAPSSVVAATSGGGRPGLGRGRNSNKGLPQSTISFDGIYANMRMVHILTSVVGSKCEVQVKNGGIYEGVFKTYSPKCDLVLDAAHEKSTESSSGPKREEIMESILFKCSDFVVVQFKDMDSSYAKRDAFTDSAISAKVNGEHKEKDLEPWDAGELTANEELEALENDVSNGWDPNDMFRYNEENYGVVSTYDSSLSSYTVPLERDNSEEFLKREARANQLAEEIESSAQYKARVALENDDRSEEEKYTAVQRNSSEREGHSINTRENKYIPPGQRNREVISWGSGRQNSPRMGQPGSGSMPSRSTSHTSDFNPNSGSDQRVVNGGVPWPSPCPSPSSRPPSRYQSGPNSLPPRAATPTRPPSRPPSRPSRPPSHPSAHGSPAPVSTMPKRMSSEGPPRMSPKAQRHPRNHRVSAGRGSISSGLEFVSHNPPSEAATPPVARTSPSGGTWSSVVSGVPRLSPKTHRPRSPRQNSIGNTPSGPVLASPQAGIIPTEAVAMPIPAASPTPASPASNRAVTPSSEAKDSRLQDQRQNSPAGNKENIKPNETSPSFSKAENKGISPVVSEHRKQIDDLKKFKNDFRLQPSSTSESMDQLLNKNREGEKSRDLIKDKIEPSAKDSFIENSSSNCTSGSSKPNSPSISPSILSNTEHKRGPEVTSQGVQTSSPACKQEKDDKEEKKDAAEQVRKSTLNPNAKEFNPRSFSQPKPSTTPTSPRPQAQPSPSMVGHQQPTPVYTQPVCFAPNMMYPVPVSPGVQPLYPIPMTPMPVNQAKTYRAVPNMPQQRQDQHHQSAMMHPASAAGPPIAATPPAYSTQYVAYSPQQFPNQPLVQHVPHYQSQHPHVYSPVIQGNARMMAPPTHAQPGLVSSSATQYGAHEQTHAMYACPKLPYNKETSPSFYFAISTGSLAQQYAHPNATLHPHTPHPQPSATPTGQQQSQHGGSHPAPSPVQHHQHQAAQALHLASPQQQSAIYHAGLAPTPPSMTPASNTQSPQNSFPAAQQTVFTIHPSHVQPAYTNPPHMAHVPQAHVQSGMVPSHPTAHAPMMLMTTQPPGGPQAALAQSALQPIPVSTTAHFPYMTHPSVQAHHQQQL

The assay concerns the target Ataxin-2 (Homo sapiens) (UniProt Q99700). As to the kind of experiment: qHTS for Inhibitors of ATXN expression. The assay is classed as functional. On the technique in general: Quantitative high-throughput screening tests each substance at several concentrations.
In the case of `CC(C)(C)c1cc(NC(=O)COC(=O)c2ccccc2)n(-c2ccccc2)n1`, the Potency result was “inactive”. The entry for `CCOC(=O)c1cc2c(=O)n3ccccc3nc2n(Cc2ccco2)/c1=N\C(=O)c1c(F)cccc1Cl` is “inactive”; for `O=C(Nc1cc(Cl)ccc1O)C1CC(c2ccccc2O)=NO1` (stereo unspecified) it is “inactive”.

Take `OC[C@@H]1[C@@H](c2ccc(F)cc2)C(c2ccccc2)=NN1c1ccccc1`: the Potency entry is “inactive”.

Regarding `COc1ccc2nc3c(cc2c1)c(NC(=O)C1CCCO1)nn3CC(C)C` (stereo unspecified), the Potency entry was “inactive”.

As for `O=C(N=Nc1c(O)n(Cc2ccccc2)c2ccccc12)c1cc2ccccc2cc1O`, the Potency was 39.8 µM (active).

As to `CCN(CC)CCN1C2=C(C(=O)CC(C)(C)C2)C(c2cccc(F)c2)C2=C1CC(C)(C)CC2=O`, the Potency entry is “inactive”. The entry for `COC(=O)CCCC(=O)NC1CCCc2c1cnn2-c1ccc(F)cc1F` (stereo unspecified) is “inactive”; for `O=C(Nc1nnc(C(F)(F)F)s1)c1c(F)cccc1F` it is “inactive”; for `CNC(=O)/C(C#N)=C/c1c(N2CCN(c3ccc(OC)cc3)CC2)nc2c(C)cccn2c1=O` it is “inactive”. As for `Cc1ccc(SC2=C(Sc3ccc(C)cc3)C(=O)c3ccccc3C2=O)cc1`, the entry is “inactive”; as for `CCc1cccc(CC)c1NC(=O)/C(C#N)=C/c1ccccc1C(F)(F)F`, 39.8 µM (active); as for `COC(=O)C1=CN(CCOC23CC4CC(CC(C4)C2)C3)C=C(C(=O)OC)C1c1ccsc1`, “inactive”.

Consider `Cc1cccn2c(=O)c3cc(C(=O)NC(C)c4ccccc4)c(=N)n(CCCO)c3nc12` (stereo unspecified), for which the Potency entry was “inactive”. As for `O=C1Nc2ccc(S(=O)(=O)NCC3CCCO3)c3cccc1c23` (stereo unspecified), the entry is “inactive”. For `O=c1c2ccccc2sn1-c1ccc(Cl)cc1Cl`, the Potency is 35.5 µM (active). The entry for `CCOC(=O)C1=C(C)N=c2sc(=Cc3ccc(OCC(=O)O)cc3)c(=O)n2C1c1ccc(SC)cc1` (stereo unspecified) is “inactive”.

On to `CCN1CCc2c(sc(NC(=O)Nc3ccc(Cl)c(Cl)c3)c2C(N)=O)C1`, for which the Potency entry is “inactive”.

On to `CCOC(=O)COc1nc(-c2ccco2)cc(-c2ccco2)c1C#N`, for which the Potency result was “inactive”. In the case of `CC(C(=O)NCC1CCCCC1)N(C)CC(=O)Nc1ccc(N2CCOCC2)cc1` (stereo unspecified), the Potency result is “inactive”. Regarding `COc1ccc(C2=CC(c3ccc(C)cc3)n3nnnc3N2)cc1` (stereo unspecified), the Potency result is “inactive”. As for `Nc1ccccc1SC(CC(=O)c1ccccc1)c1cccc([N+](=O)[O-])c1` (stereo unspecified), the figure is 2.82 µM (active); as for `COc1ccccc1[C@@H]1C(c2ccccc2)=NN(c2ccccc2)[C@H]1C(=O)N1CCOC1=O`, “inactive”; as for `Cc1nn(CCN)c(C)c1Cl`, “inactive”. In the case of `Oc1cc(-c2nc3ccccc3s2)cc2c1OCCN(Cc1cccn1-c1ccccn1)C2`, the Potency was 31.6 µM (active). The entry for `COc1ccc(C(=O)Nc2ccccc2N2CCOCC2)cc1S(=O)(=O)N1CCOCC1` is “inactive”. The entry for `CC(C)(C)c1ccc(OCC(=O)NNC(=O)Nc2ccccc2)cc1` is “inactive”; for `C=C1C(=O)C2=CC1CCC(=O)C1(C)CCC(OC(C)=O)C(C)(C)C1CC2O` (stereo unspecified) it is 28.2 µM (active). The entry for `Cc1cc(OCC(=O)OCC(=O)NC2CCCCCC2)ccc1Cl` is “inactive”.

On to `O=C(CN1C(=O)NC2(CCCCC2)C1=O)Nc1ccc2c(c1)CCC2`, for which the Potency is 28.2 µM (active). Regarding `O=C(/C=C/c1ccc(S(=O)(=O)N2CCOCC2)cc1)NCCCn1ccnc1`, the Potency entry is “inactive”. With `N#Cc1cc2c(=O)n3ccccc3nc2n(-c2ccc(Cl)cc2)c1=O`, the Potency result was “inactive”. The entry for `CSC1=NCCN1S(=O)(=O)c1ccc(C)cc1` is “inactive”. The entry for `N#Cc1cc2c(=O)n3ccccc3nc2n(Cc2ccco2)/c1=N/C(=O)c1ccco1` is “inactive”; for `COC(c1ccccc1)c1nnc(CCC(=O)NCCc2ccc(Cl)cc2)o1` (stereo unspecified) it is “inactive”; for `COc1cc(OC)c(OC)cc1CNCC1COc2ccccc2O1` (stereo unspecified) it is “inactive”. As for `Clc1ccc2c(NCCNC3CCCCC3)ccnc2c1`, the figure is 15.8 µM (active); as for `OC(c1cccc(Cl)c1)c1nc(-c2ccc(C(F)(F)F)cc2)c[nH]1` (stereo unspecified), 39.8 µM (active); as for `COCCCn1c(C(=O)N2CCOCC2)cc2c(=O)n3ccccc3nc21`, “inactive”. In the case of `Cc1cc(C)c2c(N)c(C(=O)c3ccccc3)sc2n1`, the Potency result is “inactive”. As for `COc1ccc(C)cc1NC(=O)c1cc(-c2ccccc2)nc2c1cnn2C(C)C`, the Potency entry is “inactive”. The entry for `O=C(O)CSCC(=O)NCc1csc2ccc(Cl)cc12` is “inactive”; for `CCOC(=O)C1=NN(C(=O)c2ccccc2)C(O)(c2ccc(C)cc2)C1` (stereo unspecified) it is “inactive”; for `COc1cccc(C2=CC(c3ccc(OC)c(OC)c3OC)n3ncnc3N2)c1` (stereo unspecified) it is “inactive”. The entry for `O=S(=O)([N-]c1nc2ccccc2nc1-[n+]1ccn(Cc2ccccc2)c1)c1ccccc1` is “inactive”; for `COc1cccc(Cc2nc3ccccc3nc2SCC(=O)NCCc2ccccc2)c1` it is 35.5 µM (active); for `O=C(Nc1cccc(Br)c1)C1CCCC1` it is “inactive”. As for `Cc1ccc(-c2nc(N)sc2C)cc1`, the entry is “inactive”; as for `CCOC(=O)C1=C(O)c2ccccc2C(=O)/C1=C\c1ccc(C)cc1`, 39.8 µM (active). Consider `CC(=O)c1cc2c(C)cc(=O)oc2cc1O`, for which the Potency result is “inactive”. The entry for `N=c1c(C(=O)NC2CCCC2)cc2c(=O)n3ccccc3nc2n1Cc1ccccc1` is “inactive”.

On to `CCCCCc1c2c(cc(O)c1C(=O)O)OC(=O)c1c(cc(OC)cc1C(=O)CCCC)O2`, for which the Potency is 21.2 µM (active). `CC(=O)/N=c1\c(C#N)cc2c(=O)n3ccccc3nc2n1CCCOC(C)C`: the Potency entry was “inactive”. As for `COc1ccc(NC(=O)c2cc(S(=O)(=O)N3CCCC3)ccc2C)cn1`, the entry is “inactive”. As for `CNc1ccc(Br)cc(C(=O)/C=C/c2cc(OC)ccc2OC)c1=O`, the figure is 39.8 µM (active); as for `Cc1cc(-n2c(=O)c(C#N)cc3c(=O)n4cccc(C)c4nc32)no1`, “inactive”. Regarding `CC(C)c1ccc2[nH]c3c(c2c1)CCC/C3=N\NC(=O)c1ccncc1`, the Potency entry is “inactive”. As for `COC(=O)c1cccc(C(=O)NCc2nc(-c3cccc(NC(=O)c4ccoc4C)c3)oc2C)c1`, the figure is 31.6 µM (active). As for `Cc1ccc(C(C)C)c(OCC(=O)Nc2ccc3c(c2)nc(CCN2CCCCC2)n3C)c1`, the Potency is 39.8 µM (active). The figure for `CCOC(=O)Cc1csc(NC(=O)c2ccc3ncsc3c2)n1` is 35.5 µM (active). For `Cc1cccc(Nc2nc(NCc3ccco3)c3ccccc3n2)c1`, the Potency is 25.1 µM (active). As for `CCOC(=O)C(C)(C)N(Cc1cccc(C)c1)S(=O)(=O)c1ccc(Cl)c([N+](=O)[O-])c1`, the figure is 39.8 µM (active). In the case of `OC1(c2ccc(Cl)c(Cl)c2)C[n+]2ccccc2N1Cc1ccccc1` (stereo unspecified), the Potency was 28.2 µM (active). For `O=C(C1CCCCC1)N1C[C@@H](n2cc(-c3ccc(F)cc3)nn2)[C@H](O)C[C@@H]1c1ccc(Cl)cc1`, the Potency was 22.4 µM (active).

As to `COCCCNC(=O)CN1C(=O)c2cccc3cccc1c23`, the Potency entry is “inactive”. As for `CCc1ccc(NC(=O)CCNS(=O)(=O)c2cccs2)cc1`, the entry is “inactive”; as for `CCOC(=O)C1(C)C(=O)CC2c3nc4ccccc4cc3CN2C1=O` (stereo unspecified), “inactive”. The figure for `O=C(N/N=C1/C(=O)c2cccc3cccc1c23)c1ccc(Cl)cc1` is 35.5 µM (active); for `CN(C)c1ccc(/C=N/N(CCO)C2=NS(=O)(=O)c3ccccc32)cc1` it is “inactive”. The figure for `CCc1cnc(Nc2nc(C(N)Cc3ccc(F)cc3)cs2)nc1` (stereo unspecified) is 25.1 µM (active); for `COc1ccc(-c2cc(=O)oc3c(C)c(O)ccc23)cc1` it is “inactive”. Take `O=C(CN1C(=O)NC2(CCCC2)C1=O)Nc1nc(-c2ccccc2)cs1`: the Potency result was “inactive”. The entry for `CCN1CCN(c2nc3c(C)cccn3c(=O)c2/C=C(\C#N)C(=O)NC)CC1` is “inactive”; for `c1ccc(C(c2cccs2)c2c[nH]c3ccccc23)cc1` (stereo unspecified) it is 39.8 µM (active); for `O=C(c1ccc(Br)cc1)C(CN1CCOCC1)c1ccccc1` (stereo unspecified) it is 29.9 µM (active). As for `CCN(CC)CCNc1ccc(C)c2sc3ccc(O)cc3c(=O)c12`, the Potency was 33.6 µM (active). For `CN(C1=NS(=O)(=O)c2ccccc21)c1ccc(OC(=O)c2ccncc2)cc1`, the Potency entry was “inactive”. As for `Clc1ccc(C(c2ccccc2)c2c[nH]c3ccccc23)s1` (stereo unspecified), the figure is 31.6 µM (active); as for `CCn1c(=N)c(C(=O)NCC2CCCO2)cc2c(=O)n3cc(C)ccc3nc21` (stereo unspecified), “inactive”; as for `COc1ccc(C(C)=O)cc1CSc1nc2ccccc2c(=O)n1-c1ccccc1`, 35.5 µM (active). As for `COc1ccc(OC)c2sc(N(CCCN(C)C)C(=O)CCS(=O)(=O)c3ccccc3)nc12`, the Potency is 25.1 µM (active). The figure for `COc1ccc(-c2nc3ccc(C)cn3c2Cc2cccc(Cl)c2)cc1OC` is 35.5 µM (active). With `COc1ccc2nc(-c3ccccc3)cc(C(=O)OCC(=O)N3CC(C)OC(C)C3)c2c1` (stereo unspecified), the Potency entry is “inactive”.

In the case of `CC(C)CC(COCc1cccc(C(F)(F)F)c1)N1CCN(C(=O)c2cccc(C(F)(F)F)c2)CCC1=O` (stereo unspecified), the Potency is 31.6 µM (active). As for `Cc1ccc(C)n1NC(=O)c1ccc([N+](=O)[O-])cc1`, the entry is “inactive”. With `CC(C)N(C(=O)CS(=O)(=O)c1ccc(Cl)c(Cl)c1)C(C)C`, the Potency result was “inactive”. As for `CCOC(=O)c1cnc(-c2ccccc2O)nc1Cl`, the entry is “inactive”; as for `COc1ccc(-c2cc3ccc(O)c(CN4CCCC(C)C4)c3oc2=O)cc1OC` (stereo unspecified), “inactive”. The entry for `CNC(=O)/C(C#N)=C/c1c(N2CCN(c3cccc(Cl)c3)CC2)nc2c(C)cccn2c1=O` is “inactive”. The entry for `CCC(CC)c1nnc(NC(=O)CSCc2c(C)noc2C)s1` is “inactive”; for `CCCCCc1c(-c2ccccc2F)ncn1CCc1ccccc1OC` it is 28.2 µM (active); for `Cc1c(Cc2ccccc2)c(=O)oc2cc(O)cc(O)c12` it is “inactive”. `CCN1C/C(=C\c2cc(OC)c(OC)c(OC)c2)C2=NN(c3ccccc3)C(c3cc(OC)c(OC)c(OC)c3)C2C1` (stereo unspecified): the Potency entry was “inactive”. As for `O=C(OC1C2CCC1C1CN(CCc3ccccc3)CC12)c1ccccc1` (stereo unspecified), the figure is 31.6 µM (active); as for `COCCCNc1nc2c(-c3cccc(C)c3)nnn2c2ccccc12`, “inactive”; as for `CCOC(=O)/C(=C\C=C1/Sc2cc(OCC)c(OCC)cc2N1CC)C(C)=O`, “inactive”.
